Experimental data reported in the supplement of paper PMC11732987, “Enantioselective OTUD7B fragment discovery through chemoproteomics screening and high-throughput optimisation” (Communications Chemistry, 2025).

Key:
Test in all cases: log2 ratio of Biotin-Ahx-Ub-VS probe labelling (fragment/DMSO); higher = less target engagement (more negative = stronger competition), active = hit call of the paper (q ≤ 0.05, log2 ratio ≤ -1)
Conditions in all cases: compound concentration: 200 uM; treatment time: 3 h
USP9X = USP9X (UniProt Q93008)
Outline: (§1)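 HEK293T lysate (495 µg per sample, in Tris/CHAPS/IGEPAL buffer with protease inhibitors) was treated in triplicate with fragment at 200 µM or with DMSO for 3 h. It was then treated with Biotin-Ahx-Ub-VS (0.5 µM final) for 1 h. Labelled DUBs were NeutrAvidin-enriched, digested with LysC and trypsin, and run by diaPASEF LC-MS/MS. Spectronaut label-free quantities were global-median-normalised. Values are average log2 ratios fragment/DMSO by unpaired t-test, using proteins with ≥2 unique peptides.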

UniProt O00487 = target: UniProt O00487
Outline: as §1

UniProt O00507 = target: UniProt O00507
Outline: as §1

UniProt P51784 = target: UniProt P51784
Outline: as §1

UniProt Q5T2D3 = target: T1, UniProt Q5T2D3
T1 sequence (whole entry): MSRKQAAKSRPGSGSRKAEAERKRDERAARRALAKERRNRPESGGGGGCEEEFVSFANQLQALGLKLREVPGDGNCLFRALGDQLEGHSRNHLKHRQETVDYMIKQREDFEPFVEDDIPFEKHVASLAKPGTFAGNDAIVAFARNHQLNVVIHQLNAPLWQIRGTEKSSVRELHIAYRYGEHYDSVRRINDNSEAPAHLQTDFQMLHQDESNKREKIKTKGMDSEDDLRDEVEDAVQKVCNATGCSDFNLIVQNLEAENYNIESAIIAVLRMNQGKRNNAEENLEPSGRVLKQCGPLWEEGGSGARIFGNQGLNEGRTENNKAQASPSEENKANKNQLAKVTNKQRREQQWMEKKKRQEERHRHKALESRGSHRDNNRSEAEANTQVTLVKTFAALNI
Outline: as §1

UniProt Q8TE49 = target: T2, UniProt Q8TE49
T2 sequence (whole entry): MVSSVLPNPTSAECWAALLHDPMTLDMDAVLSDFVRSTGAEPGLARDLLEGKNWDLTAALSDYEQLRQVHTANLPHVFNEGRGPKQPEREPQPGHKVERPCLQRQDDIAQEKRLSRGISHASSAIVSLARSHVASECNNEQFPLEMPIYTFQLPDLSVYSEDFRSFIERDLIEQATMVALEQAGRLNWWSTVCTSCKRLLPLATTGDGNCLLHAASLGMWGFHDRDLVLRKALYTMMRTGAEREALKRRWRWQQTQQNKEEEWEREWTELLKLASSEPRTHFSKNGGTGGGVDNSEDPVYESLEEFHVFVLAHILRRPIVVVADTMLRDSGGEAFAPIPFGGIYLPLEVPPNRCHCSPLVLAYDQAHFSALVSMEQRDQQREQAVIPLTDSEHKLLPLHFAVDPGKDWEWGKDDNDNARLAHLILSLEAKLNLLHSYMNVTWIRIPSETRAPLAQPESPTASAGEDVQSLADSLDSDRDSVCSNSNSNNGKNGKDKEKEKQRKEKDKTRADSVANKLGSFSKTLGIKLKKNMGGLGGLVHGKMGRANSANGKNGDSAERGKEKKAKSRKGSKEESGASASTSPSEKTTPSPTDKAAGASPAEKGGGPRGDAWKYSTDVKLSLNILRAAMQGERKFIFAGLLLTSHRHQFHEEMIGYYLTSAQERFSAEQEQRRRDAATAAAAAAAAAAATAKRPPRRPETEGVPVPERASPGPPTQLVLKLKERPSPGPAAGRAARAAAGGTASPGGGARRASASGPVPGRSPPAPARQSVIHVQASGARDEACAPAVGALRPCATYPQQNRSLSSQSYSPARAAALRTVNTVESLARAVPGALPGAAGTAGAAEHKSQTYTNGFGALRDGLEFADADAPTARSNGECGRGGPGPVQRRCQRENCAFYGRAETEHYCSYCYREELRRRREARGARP
Outline: as §1

UniProt Q9P2H5 = target: T3, UniProt Q9P2H5
T3 sequence (whole entry): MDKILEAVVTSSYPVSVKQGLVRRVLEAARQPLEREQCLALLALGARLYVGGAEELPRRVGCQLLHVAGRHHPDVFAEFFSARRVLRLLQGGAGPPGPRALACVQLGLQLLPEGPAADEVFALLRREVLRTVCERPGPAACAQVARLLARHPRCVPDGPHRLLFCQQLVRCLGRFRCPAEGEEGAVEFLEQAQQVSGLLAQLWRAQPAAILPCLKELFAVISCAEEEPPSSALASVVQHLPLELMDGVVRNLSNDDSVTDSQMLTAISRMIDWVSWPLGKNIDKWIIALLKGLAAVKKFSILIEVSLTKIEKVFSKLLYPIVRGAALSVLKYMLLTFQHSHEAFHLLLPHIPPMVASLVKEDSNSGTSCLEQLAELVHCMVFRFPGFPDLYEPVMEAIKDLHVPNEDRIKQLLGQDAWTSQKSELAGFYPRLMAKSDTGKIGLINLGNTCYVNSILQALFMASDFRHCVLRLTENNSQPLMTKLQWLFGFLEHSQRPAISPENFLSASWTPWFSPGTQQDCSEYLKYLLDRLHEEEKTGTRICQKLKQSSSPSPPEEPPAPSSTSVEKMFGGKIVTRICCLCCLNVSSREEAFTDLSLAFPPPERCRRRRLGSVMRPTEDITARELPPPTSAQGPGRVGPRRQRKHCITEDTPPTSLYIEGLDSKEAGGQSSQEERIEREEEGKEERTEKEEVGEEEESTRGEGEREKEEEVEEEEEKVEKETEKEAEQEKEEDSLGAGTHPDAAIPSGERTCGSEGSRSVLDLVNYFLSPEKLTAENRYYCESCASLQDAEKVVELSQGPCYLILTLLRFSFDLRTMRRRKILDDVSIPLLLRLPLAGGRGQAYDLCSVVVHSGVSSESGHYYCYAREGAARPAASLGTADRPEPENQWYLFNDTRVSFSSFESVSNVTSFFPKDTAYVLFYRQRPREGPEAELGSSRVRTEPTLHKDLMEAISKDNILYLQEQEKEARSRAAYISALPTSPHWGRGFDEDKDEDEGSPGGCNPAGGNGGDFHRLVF
Outline: as §1

UniProt Q9UGI0 = target: T4, UniProt Q9UGI0
T4 sequence (whole entry): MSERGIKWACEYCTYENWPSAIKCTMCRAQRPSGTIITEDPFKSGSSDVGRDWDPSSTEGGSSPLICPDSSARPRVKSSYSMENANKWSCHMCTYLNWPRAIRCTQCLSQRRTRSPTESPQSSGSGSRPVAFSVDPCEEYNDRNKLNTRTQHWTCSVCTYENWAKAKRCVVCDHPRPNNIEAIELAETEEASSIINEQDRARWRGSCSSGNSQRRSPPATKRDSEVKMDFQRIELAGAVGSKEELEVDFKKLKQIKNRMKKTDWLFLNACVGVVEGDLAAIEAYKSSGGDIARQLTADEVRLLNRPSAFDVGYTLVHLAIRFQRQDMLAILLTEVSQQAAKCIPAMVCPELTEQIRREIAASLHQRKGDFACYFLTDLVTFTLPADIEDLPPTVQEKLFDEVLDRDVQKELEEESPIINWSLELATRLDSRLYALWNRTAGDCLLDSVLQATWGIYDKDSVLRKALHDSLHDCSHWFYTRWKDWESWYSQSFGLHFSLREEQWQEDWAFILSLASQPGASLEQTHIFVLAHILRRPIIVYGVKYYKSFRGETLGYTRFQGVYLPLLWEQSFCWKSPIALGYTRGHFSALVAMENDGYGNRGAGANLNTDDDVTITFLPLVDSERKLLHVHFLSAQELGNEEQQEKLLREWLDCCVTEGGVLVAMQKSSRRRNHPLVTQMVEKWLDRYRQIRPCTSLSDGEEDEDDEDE
Outline: as §1

YOD1 = target: T5, YOD1 (UniProt Q5VVQ6)
T5 sequence (whole entry): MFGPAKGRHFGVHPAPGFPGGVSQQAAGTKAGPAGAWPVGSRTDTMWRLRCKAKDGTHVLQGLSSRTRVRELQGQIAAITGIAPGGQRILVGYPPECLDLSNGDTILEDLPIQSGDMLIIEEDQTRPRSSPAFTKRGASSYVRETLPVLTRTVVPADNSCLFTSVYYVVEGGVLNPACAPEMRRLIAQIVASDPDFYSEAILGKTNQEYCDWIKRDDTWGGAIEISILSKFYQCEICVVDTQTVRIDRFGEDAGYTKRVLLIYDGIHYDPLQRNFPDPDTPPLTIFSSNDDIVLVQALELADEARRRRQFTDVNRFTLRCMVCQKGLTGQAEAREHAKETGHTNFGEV
Outline: as §1

Measured: log2 ratio of Biotin-Ahx-Ub-VS probe labelling

USP9X, sequence (Q93008 whole entry, the tested form may be a part): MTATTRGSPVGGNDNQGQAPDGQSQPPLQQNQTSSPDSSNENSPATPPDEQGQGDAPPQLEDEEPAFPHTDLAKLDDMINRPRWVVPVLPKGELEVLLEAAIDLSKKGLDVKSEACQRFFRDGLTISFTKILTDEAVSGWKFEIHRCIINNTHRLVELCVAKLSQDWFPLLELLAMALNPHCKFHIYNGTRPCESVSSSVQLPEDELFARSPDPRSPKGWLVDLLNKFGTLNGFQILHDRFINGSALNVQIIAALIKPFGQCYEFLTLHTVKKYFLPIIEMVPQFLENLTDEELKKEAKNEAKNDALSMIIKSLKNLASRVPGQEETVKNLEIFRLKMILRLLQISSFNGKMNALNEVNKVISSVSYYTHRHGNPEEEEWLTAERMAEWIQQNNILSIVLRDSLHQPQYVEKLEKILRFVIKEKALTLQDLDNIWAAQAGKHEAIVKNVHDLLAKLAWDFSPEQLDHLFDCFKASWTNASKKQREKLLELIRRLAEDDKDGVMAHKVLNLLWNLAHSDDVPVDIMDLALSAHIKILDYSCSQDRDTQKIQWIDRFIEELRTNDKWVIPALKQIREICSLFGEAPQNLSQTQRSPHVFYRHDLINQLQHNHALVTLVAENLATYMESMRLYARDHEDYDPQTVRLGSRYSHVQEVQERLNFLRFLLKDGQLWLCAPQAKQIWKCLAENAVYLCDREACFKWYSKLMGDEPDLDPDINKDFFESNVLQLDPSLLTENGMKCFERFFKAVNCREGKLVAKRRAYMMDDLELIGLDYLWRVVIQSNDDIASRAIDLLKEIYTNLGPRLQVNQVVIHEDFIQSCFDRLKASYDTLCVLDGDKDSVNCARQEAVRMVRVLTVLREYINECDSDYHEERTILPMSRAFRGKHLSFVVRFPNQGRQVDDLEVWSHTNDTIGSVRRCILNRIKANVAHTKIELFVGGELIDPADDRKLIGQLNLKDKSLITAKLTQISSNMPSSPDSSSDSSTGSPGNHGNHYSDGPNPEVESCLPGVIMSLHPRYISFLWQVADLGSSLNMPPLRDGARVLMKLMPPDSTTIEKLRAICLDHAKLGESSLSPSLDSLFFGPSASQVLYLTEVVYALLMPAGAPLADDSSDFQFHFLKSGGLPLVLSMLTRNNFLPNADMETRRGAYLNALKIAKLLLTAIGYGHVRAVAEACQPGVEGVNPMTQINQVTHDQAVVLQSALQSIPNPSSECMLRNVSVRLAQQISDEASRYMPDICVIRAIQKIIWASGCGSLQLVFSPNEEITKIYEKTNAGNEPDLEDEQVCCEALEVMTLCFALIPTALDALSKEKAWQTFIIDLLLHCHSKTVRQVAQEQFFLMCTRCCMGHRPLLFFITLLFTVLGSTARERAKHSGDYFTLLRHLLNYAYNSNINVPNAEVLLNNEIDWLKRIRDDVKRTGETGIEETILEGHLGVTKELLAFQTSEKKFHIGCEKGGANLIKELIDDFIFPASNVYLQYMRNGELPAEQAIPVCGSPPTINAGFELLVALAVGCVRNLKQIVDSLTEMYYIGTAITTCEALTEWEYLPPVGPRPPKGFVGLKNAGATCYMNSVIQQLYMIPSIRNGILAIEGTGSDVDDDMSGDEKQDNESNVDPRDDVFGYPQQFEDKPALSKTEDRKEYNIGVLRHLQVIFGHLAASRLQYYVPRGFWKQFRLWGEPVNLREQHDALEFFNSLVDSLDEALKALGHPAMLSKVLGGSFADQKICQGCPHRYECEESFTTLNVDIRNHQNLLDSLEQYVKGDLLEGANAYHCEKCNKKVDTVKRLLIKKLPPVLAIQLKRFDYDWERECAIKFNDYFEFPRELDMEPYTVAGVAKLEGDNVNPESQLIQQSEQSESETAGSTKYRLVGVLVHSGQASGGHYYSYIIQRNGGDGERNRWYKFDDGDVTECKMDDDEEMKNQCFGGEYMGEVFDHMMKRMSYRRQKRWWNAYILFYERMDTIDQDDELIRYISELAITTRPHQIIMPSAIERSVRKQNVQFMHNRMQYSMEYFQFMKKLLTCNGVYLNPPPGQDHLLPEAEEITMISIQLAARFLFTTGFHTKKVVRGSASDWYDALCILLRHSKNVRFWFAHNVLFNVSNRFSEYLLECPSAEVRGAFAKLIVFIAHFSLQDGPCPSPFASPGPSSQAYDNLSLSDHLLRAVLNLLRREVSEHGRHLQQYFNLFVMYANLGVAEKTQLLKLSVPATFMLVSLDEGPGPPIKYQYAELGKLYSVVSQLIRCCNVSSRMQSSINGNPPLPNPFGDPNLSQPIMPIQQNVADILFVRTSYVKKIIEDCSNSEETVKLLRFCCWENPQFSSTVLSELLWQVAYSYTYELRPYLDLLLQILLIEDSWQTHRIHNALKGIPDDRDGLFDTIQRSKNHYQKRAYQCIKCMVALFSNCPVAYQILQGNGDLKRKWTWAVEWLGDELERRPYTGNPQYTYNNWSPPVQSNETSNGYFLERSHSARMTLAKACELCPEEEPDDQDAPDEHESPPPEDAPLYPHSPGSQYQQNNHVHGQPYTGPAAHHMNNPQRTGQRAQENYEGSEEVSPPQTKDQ
UniProt P51784, sequence (P51784 whole entry): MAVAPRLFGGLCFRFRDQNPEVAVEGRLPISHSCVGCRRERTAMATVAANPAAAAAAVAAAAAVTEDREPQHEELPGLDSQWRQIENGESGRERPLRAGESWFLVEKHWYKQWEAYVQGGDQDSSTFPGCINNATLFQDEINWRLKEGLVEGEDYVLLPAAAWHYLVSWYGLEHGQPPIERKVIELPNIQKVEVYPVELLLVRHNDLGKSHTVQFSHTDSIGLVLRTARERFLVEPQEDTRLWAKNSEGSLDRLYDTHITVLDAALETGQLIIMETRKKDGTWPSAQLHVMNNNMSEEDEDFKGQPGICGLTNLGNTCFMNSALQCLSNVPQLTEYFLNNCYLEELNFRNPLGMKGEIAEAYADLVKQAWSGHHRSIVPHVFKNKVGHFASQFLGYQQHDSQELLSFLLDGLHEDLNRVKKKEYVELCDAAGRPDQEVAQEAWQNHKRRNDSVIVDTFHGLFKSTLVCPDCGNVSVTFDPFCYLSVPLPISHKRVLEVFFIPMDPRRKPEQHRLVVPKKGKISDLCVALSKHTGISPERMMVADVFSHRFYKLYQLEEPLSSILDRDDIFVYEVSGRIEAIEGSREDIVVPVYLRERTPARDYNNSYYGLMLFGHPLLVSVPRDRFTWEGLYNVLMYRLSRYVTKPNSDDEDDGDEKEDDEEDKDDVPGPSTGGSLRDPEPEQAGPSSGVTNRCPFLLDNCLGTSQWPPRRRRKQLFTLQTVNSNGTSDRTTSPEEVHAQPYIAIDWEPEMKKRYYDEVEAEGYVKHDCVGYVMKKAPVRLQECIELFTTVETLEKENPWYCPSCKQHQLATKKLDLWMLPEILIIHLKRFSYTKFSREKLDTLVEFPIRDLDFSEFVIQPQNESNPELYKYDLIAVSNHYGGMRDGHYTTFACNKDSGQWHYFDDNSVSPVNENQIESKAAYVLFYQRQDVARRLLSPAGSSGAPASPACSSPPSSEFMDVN
UniProt O00487, sequence (O00487 whole entry): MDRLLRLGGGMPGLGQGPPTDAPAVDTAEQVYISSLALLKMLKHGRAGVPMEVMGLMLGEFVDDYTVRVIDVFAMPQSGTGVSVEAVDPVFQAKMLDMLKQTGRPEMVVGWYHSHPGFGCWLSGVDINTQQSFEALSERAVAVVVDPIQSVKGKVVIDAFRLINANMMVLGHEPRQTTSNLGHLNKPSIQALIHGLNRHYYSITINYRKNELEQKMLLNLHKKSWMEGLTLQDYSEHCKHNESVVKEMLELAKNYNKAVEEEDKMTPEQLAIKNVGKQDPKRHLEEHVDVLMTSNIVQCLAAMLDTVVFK

Cc1ccc(CC(CO)CNC(=O)CCl)cc1 (centres undefined)
inactive: USP9X -0.363 | UniProt O00487 -0.242 | UniProt O00507 -0.3 | UniProt P51784 -0.172 | UniProt Q5T2D3 -0.293 | UniProt Q8TE49 -0.933 | UniProt Q9P2H5 -0.149 | UniProt Q9UGI0 -0.929 | YOD1 -0.164
